Data as given in the supplement of paper PMC10849652.
Targets with a hit are over-represented here; the source holds about 7,900 in all. About 0.6% of all pairs of compound and target were hits. A number with no mark means an inactive call.

Compound: CNCc1ccc(-c2[nH]c3cc(F)cc4c3c2CCNC4=O)cc1 [rucaparib]
Assay: log2 fold change, soluble protein after heating vs DMSO (PISA); higher = thermal stabilisation; K562 cells, 10 uM, 30 min; active = over 0.2 and 3.5 SD of the protein, either way, in both replicates (recomputed)
Summary of the method: (§1)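 Thermal stability values are relative to control samples and come from duplicates. They are expressed as log2 fold changes. For measurement, K562 cells (2×10^6 cells/mL) received 10 μM compound for 30 min, and aliquots were heated for 3 min over 48°C-58°C, pooled, and extracted at 4°C in PBS with 0.5% NP-40. Soluble protein, the supernatant after 21,000xg for 90 min, was quantified by TMTpro 16plex LC-MS/MS with equalised channel sums.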

Chain of UniProt Q9UKD1 (Q9UKD1 whole entry, looked up): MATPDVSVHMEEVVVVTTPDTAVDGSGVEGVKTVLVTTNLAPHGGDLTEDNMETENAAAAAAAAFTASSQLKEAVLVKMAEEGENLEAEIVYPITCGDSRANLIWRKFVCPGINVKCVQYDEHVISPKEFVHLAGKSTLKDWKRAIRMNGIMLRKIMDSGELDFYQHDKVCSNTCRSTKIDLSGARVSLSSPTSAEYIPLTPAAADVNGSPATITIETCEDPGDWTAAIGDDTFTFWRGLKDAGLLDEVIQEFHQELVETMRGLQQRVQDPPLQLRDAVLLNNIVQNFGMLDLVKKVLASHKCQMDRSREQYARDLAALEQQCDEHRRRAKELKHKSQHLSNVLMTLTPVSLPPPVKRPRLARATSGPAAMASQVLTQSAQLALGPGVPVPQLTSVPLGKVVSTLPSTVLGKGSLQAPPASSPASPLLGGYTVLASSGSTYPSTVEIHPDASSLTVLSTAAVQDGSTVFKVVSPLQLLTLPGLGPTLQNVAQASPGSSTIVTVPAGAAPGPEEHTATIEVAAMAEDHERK
Chain of UniProt P54803 (P54803 whole entry, looked up): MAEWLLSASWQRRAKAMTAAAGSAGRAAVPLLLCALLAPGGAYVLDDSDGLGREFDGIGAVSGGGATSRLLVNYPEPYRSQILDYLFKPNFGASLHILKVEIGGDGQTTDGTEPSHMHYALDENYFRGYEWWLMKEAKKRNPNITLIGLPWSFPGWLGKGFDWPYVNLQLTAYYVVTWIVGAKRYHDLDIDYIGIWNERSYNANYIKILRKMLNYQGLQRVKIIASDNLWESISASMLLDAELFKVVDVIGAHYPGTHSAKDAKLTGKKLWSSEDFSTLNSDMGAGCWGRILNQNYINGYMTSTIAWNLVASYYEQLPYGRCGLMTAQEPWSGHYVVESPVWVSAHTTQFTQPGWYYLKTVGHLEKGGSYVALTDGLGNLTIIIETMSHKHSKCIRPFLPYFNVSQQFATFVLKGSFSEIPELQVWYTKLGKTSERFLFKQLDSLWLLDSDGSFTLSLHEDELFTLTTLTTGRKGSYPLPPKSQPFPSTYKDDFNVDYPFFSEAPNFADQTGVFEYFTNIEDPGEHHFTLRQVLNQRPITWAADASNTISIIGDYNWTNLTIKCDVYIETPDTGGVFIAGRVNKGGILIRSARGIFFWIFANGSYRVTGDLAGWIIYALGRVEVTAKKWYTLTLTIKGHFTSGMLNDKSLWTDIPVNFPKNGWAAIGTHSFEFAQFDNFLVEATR
Chain of UniProt Q10472 (Q10472 whole entry, looked up): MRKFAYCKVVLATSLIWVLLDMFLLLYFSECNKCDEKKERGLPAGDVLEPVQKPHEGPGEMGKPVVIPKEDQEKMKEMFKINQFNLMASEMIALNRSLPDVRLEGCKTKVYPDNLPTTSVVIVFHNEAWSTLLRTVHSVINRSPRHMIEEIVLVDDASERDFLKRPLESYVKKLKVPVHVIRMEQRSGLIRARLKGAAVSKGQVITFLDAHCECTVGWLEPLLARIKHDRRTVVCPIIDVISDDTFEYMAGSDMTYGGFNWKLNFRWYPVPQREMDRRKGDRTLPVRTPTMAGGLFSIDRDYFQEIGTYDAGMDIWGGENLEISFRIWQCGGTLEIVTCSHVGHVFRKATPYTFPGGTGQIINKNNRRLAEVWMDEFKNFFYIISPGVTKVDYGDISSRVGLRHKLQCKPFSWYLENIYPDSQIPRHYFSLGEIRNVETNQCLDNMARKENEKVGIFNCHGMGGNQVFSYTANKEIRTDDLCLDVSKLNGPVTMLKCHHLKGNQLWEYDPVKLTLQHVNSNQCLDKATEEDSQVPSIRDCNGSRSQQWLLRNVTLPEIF
Chain of UniProt Q92769 (Q92769 whole entry, looked up): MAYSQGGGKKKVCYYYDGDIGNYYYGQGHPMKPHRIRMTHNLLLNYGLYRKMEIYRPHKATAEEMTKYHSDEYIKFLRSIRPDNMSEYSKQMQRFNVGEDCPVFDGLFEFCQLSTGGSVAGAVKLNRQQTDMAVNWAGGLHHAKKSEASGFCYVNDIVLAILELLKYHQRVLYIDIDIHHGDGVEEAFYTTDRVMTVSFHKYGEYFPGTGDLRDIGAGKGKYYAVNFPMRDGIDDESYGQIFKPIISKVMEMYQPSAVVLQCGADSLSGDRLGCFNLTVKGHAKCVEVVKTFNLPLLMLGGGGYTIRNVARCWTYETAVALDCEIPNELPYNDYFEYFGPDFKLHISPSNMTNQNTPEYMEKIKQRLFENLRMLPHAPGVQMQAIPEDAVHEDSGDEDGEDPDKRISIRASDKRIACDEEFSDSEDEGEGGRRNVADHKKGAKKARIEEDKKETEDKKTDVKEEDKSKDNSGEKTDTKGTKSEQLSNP
Chain of UniProt Q7Z4V5 (Q7Z4V5 whole entry, looked up): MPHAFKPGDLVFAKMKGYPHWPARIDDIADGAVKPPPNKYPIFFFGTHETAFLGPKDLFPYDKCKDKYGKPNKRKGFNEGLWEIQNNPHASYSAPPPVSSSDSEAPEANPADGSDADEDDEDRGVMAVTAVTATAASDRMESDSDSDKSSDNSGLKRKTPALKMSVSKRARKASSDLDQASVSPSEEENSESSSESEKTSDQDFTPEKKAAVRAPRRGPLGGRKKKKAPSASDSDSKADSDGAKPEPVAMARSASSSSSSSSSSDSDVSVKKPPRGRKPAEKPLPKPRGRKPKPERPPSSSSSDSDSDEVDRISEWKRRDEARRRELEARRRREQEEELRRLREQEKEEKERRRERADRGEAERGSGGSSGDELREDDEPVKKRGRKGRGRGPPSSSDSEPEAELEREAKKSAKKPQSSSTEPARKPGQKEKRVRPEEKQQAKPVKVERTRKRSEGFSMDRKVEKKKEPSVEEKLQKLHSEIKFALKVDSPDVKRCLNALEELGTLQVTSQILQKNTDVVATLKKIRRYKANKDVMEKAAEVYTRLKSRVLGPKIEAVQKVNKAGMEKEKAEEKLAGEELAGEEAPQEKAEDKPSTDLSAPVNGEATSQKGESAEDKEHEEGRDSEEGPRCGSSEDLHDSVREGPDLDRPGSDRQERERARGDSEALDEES
Chain of UniProt Q9H4A6 (Q9H4A6 whole entry, looked up): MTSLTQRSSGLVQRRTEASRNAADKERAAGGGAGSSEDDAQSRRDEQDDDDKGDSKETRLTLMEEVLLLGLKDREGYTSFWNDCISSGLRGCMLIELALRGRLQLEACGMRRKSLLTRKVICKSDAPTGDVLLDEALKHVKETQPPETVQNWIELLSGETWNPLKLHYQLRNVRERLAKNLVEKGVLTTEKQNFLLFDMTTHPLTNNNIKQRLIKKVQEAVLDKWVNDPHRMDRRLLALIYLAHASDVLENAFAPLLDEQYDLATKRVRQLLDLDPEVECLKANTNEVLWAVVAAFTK
Chain of UniProt P55084 (P55084 whole entry, looked up): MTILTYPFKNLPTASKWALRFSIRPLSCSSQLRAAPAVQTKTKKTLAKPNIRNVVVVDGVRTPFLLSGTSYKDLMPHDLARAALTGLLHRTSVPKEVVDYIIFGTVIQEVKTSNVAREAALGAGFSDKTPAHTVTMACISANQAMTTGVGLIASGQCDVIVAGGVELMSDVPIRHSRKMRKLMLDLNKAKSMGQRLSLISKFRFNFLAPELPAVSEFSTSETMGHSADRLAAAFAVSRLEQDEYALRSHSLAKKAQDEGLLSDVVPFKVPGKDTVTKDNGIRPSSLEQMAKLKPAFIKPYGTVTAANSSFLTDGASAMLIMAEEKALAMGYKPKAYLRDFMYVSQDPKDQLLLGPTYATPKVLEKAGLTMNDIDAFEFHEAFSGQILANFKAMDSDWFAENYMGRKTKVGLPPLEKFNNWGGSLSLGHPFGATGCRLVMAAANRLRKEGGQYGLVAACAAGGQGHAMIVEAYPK
Chain of UniProt P29083 (P29083 whole entry, looked up): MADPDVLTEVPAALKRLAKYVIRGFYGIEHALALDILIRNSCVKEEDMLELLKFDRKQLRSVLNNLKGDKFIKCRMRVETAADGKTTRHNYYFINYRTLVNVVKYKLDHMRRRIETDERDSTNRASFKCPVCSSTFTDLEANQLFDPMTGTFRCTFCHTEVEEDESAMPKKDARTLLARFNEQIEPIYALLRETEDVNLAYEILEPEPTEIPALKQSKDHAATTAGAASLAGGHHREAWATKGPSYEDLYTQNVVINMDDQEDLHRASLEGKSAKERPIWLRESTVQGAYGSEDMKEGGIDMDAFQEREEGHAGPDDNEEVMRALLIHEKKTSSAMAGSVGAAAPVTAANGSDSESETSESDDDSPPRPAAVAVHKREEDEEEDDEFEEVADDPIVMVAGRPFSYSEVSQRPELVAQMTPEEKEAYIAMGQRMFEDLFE
Chain of UniProt Q658Y4 (Q658Y4 whole entry, looked up): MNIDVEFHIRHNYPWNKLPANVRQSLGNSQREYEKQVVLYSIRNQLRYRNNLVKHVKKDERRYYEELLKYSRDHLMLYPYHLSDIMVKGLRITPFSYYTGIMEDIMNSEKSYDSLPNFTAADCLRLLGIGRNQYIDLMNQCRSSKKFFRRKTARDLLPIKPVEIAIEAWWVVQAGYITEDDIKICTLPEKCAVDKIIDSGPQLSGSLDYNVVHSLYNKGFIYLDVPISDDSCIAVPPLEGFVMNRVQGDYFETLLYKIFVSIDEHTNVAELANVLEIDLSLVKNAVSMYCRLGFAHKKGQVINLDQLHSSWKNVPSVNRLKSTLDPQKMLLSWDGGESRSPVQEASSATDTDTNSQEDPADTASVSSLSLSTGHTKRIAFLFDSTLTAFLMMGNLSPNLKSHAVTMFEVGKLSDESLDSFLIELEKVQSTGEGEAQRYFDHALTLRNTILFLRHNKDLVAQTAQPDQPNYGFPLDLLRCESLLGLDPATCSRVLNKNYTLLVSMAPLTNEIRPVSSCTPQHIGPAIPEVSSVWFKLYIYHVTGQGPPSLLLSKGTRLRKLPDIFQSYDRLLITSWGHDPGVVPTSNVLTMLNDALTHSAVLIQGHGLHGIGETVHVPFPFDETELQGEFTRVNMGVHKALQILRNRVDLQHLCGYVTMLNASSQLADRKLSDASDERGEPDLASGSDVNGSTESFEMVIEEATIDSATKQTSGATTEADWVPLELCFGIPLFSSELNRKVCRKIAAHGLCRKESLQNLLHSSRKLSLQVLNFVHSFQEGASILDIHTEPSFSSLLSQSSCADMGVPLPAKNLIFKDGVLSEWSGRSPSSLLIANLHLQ

Target	log2 fold change
FAM91A1 (UniProt Q658Y4)	-0.015
GSK3B isoform 2 (UniProt P49841)	0.059
GDPD1 (UniProt Q8N9F7)	-0.07
FIS1 (UniProt Q9Y3D6)	0.004
GTF2H3 (UniProt Q13889)	0.09
HSPA8 (UniProt E9PK54)	-0.287
FMC1 (UniProt Q96HJ9)	-0.023
HEXA (UniProt P06865)	-0.07
HTATIP2 isoform 3 (UniProt Q9BUP3)	0.023
GTF2E1 (UniProt P29083)	-0.126
IDI1 isoform 2 (UniProt Q13907)	-0.124
GAPVD1 isoform 6 (UniProt Q14C86)	0.103
HSPA8 (UniProt P11142)	-0.029
HADHB (UniProt P55084)	0.131
HDAC1 (UniProt Q13547)	0.023
GMEB2 (UniProt Q9UKD1)	0.275 (active)
HEATR5B (UniProt Q9P2D3)	0.028

Target	log2 fold change
GBA2 (UniProt Q9HCG7)	-0.266
HIST2H3A (UniProt Q71DI3)	0.306
GALNT1 (UniProt Q10472)	0.008
HDGFL2 (UniProt Q7Z4V5)	-0.051
HAUS4 (UniProt Q9H6D7)	0.337
GLIPR2 (UniProt Q9H4G4)	0.015
FNTB (UniProt P49356)	0.02
GOLPH3 (UniProt Q9H4A6)	-0.064
GHDC (UniProt Q8N2G8)	0.006
HDAC2 (UniProt Q92769)	-0.006
FIBP (UniProt O43427)	0.395 (active)
FERMT3 (UniProt Q86UX7)	-0.003
HIP1R (UniProt O75146)	0.018
HNRNPF (UniProt P52597)	0.098
HNRNPH2 (UniProt P55795)	0.002
GALC (UniProt P54803)	-0.091
FASTKD1 (UniProt Q53R41)	-0.093

Compound: CNc1nc(-c2ccc3c(N)n[nH]c3c2)cc(N2C[C@@H](C(=O)NC3CCCCC3)CC[C@H]2C)n1
Assay: as above
Summary of the method: as §1

Target	log2 fold change
FAM91A1 (UniProt Q658Y4)	0.002
GSK3B isoform 2 (UniProt P49841)	-0.019
GDPD1 (UniProt Q8N9F7)	0.042
FIS1 (UniProt Q9Y3D6)	0.182
GTF2H3 (UniProt Q13889)	-0.001
HSPA8 (UniProt E9PK54)	-0.033
FMC1 (UniProt Q96HJ9)	-0.071
HEXA (UniProt P06865)	-0.018
HTATIP2 isoform 3 (UniProt Q9BUP3)	0.022
GTF2E1 (UniProt P29083)	-0.047
IDI1 isoform 2 (UniProt Q13907)	0.002
GAPVD1 isoform 6 (UniProt Q14C86)	0.032
HSPA8 (UniProt P11142)	-0.002
HADHB (UniProt P55084)	0.62 (active)
HDAC1 (UniProt Q13547)	0.04
GMEB2 (UniProt Q9UKD1)	-0.023
HEATR5B (UniProt Q9P2D3)	0.015

Target	log2 fold change
GBA2 (UniProt Q9HCG7)	0.11
HIST2H3A (UniProt Q71DI3)	0.185
GALNT1 (UniProt Q10472)	-0.047
HDGFL2 (UniProt Q7Z4V5)	-0.058
HAUS4 (UniProt Q9H6D7)	0.044
GLIPR2 (UniProt Q9H4G4)	0.035
FNTB (UniProt P49356)	-0.007
GOLPH3 (UniProt Q9H4A6)	0.013
GHDC (UniProt Q8N2G8)	-0.007
HDAC2 (UniProt Q92769)	-0.015
FIBP (UniProt O43427)	-0.085
FERMT3 (UniProt Q86UX7)	0.036
HIP1R (UniProt O75146)	0.015
HNRNPF (UniProt P52597)	0.004
HNRNPH2 (UniProt P55795)	-0.001
GALC (UniProt P54803)	-0.015
FASTKD1 (UniProt Q53R41)	0.112

Compound: COC(=O)N[C@@H](C)CNc1nccc(-c2cn(C(C)C)nc2-c2cc(Cl)cc(NS(C)(=O)=O)c2F)n1 [encorafenib]
Assay: as above
Summary of the method: as §1

Target	log2 fold change
FAM91A1 (UniProt Q658Y4)	0.05
GSK3B isoform 2 (UniProt P49841)	-0.003
GDPD1 (UniProt Q8N9F7)	-0.051
FIS1 (UniProt Q9Y3D6)	-0.049
GTF2H3 (UniProt Q13889)	-0.073
HSPA8 (UniProt E9PK54)	0.051
FMC1 (UniProt Q96HJ9)	-0.105
HEXA (UniProt P06865)	0.003
HTATIP2 isoform 3 (UniProt Q9BUP3)	0.01
GTF2E1 (UniProt P29083)	0.199
IDI1 isoform 2 (UniProt Q13907)	-0.001
GAPVD1 isoform 6 (UniProt Q14C86)	0.125
HSPA8 (UniProt P11142)	-0.009
HADHB (UniProt P55084)	0.001
HDAC1 (UniProt Q13547)	-0.046
GMEB2 (UniProt Q9UKD1)	-0.007
HEATR5B (UniProt Q9P2D3)	0.041

Target	log2 fold change
GBA2 (UniProt Q9HCG7)	0.084
HIST2H3A (UniProt Q71DI3)	-0.063
GALNT1 (UniProt Q10472)	-0.037
HDGFL2 (UniProt Q7Z4V5)	-0.016
HAUS4 (UniProt Q9H6D7)	0.194
GLIPR2 (UniProt Q9H4G4)	-0.062
FNTB (UniProt P49356)	-0.016
GOLPH3 (UniProt Q9H4A6)	0.047
GHDC (UniProt Q8N2G8)	0.001
HDAC2 (UniProt Q92769)	-0.046
FIBP (UniProt O43427)	0.039
FERMT3 (UniProt Q86UX7)	0.063
HIP1R (UniProt O75146)	-0.019
HNRNPF (UniProt P52597)	0.119
HNRNPH2 (UniProt P55795)	0.02
GALC (UniProt P54803)	0.024
FASTKD1 (UniProt Q53R41)	0.026
